# Screening results from PubChem.
# This is a sample that favours compounds with a hit; in the whole collection about 2.6% have one here.
# Granule exo inh: LAMP-1 surface exposure blockers, TALL-104 cells – cell-based, flow cytometry, MLPCN library, primary screen; TALL-104 LAMP-1 surface exposure; cells stimulated with thapsigargin and PMA; inhibition, % at 10 µM; 360,000 compounds, 0.66% hits; AID 651702, 2012;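 active = inhibition above about 55%, limit read from the data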
# PfM18AAP inh-1: PfM18AAP inhibitors, malaria aminopeptidase, primary screen, biochemical, QFRET, recombinant enzyme; 290,000 compounds, 1.2% hits; H-Glu-NHMec fluorogenic cleavage; M18 aspartyl aminopeptidase (Plasmodium falciparum 3D7); inhibition, % at 7.35 µM;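 active = inhibition above the campaign mean inhibition over all tested compounds plus 3 SD, cut at about 28% in these data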;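 also: 0% = plate median of test compound wells and 100% = 2 mM ZnCl2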
# Platelet DG rel: inhibitors of platelet dense granule secretion, primary screen, cell-based, MLPCN, human platelets | human platelet-rich plasma, SFLLRN dense granule ATP release, luminescence | inhibition, %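 (compounds screened at 7.5 µM in platelet-rich plasma)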 | 300,000 compounds, 0.22% hits;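 active = mean replicate score, as percent of positive control, at or above 50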
# Rce1 inh: yeast Rce1p protease inhibitors, primary screen, biochemical, fluorescence, cell-free homogeneous; 290,000 compounds, 0.27% hits; yeast membranes, quenched prenylated peptide cleavage fluorescence; CAAX prenyl protease 2 (Saccharomyces cerevisiae (strain ATCC 204508 / S288c)), Q03530; AID 2563, 2010; calls only;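 active = fall in fluorescence gain of 50% or more versus controls, with final raw signal at or below 3038400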;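 also: plate controls were neutral control wells for no effect and wells lacking membranes for full effect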
# ABHD5 PLIN5 PPI: ABHD5-PLIN5 interaction inhibitors, primary screen, cell lysate, split luciferase complementation, luminescence; Perilipin-5 (Homo sapiens) + 1-acylglycerol-3-phosphate O-acyltransferase ABHD5 (Homo …; Split G. princeps luciferase complementation, 4 h; inhibition, % at 4 µM; 360,000 compounds, 0.78% hits; AID 602281, 2012;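 active = inhibition above the mean inhibition across every tested compound plus 3 SD, cut at about 22% in these data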;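 also: 0% = DMSO only wells and the 100% control is not disclosed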
# PfM18AAP inh-2: PfM18AAP inhibitors, malaria aminopeptidase, confirmation, biochemical, QFRET, recombinant enzyme, triplicate | shares compounds with PfM18AAP inh-1 | H-Glu-NHMec fluorogenic cleavage | inhibition, % at 7.35 µM | 2,400 compounds, 28% hits | AID 2170, 2009;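 active = mean inhibition over replicate wells above the hit cutoff set for the earlier primary screen, cut at about 29% in these data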;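 also: 0% = median of test compound wells and 100% = 2 mM ZnCl2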
# CTSL1 confirm: cathepsin L1 inhibitors, retest, confirmation, counter-screen for PFM18AAP inhibitor project, biochemical, QFRET, triplicate. shares compounds with PfM18AAP inh-1. purified cathepsin L1, Z-Leu-Arg-MCA fluorescence. inhibition, % at 5.96 µM. 2,400 tested, under 10 active. AID 2178, 2009;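 active = average inhibition across replicates above the hit cutoff set in the earlier primary screen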;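 also: 0% = median of test compound wells and 100% = Z-Phe-Ala-diazomethylketone 1 µM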
# ABHD5-PLIN5 conf: ABHD5-PLIN5 interaction inhibitors, confirmation, biochemical, luminescence | shares compounds with ABHD5 PLIN5 PPI | inhibition, % at 4 µM | 2,200 compounds, 67% hits; in the data active = inhibition above about 23%;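 also: 0% = DMSO vehicle wells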
# HNF4 counter: HNF4 dimerization inhibitors, counter-screen for ABHD5-PLIN5 interaction inhibitor project, biochemical, split-luciferase complementation, luminescence | shares compounds with ABHD5 PLIN5 PPI | inhibition, % at 4 µM | 2,200 compounds, 77% hits | AID 651674, 2012;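 active = mean inhibition across replicate wells exceeding the computed hit threshold, cut at about 13% in these data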;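 also: light from luciferase halves that rejoin when HNF4 fusion proteins dimerize; 0% = DMSO only wells and the 100% control is not given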
# Target sequence (P41235 whole entry, looked up, the tested form may be a part): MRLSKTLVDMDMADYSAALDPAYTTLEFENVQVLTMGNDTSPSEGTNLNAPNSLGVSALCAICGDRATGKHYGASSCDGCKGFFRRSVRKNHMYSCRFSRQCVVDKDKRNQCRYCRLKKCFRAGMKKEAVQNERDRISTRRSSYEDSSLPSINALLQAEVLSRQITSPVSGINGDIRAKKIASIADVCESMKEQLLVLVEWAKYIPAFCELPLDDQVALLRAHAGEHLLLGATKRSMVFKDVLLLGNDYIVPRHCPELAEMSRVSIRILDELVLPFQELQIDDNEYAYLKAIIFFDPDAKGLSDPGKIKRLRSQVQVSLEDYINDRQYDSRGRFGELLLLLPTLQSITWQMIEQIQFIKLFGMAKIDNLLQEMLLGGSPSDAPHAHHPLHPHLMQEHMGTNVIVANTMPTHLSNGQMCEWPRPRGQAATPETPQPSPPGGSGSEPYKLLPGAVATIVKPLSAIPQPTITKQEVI
# * hit, by the source's call; i = inactive; nt = no result given.
SMILES,Granule exo inh,PfM18AAP inh-1,Platelet DG rel,Rce1 inh,ABHD5 PLIN5 PPI,PfM18AAP inh-2,CTSL1 confirm,ABHD5-PLIN5 conf,HNF4 counter
BrC(=C\c1ccccc1)/C=N/n1cnnc1,3,68*,7,i,38*,61*,4,42*,45*
CCOC(=O)C(=NC(C)CC)NNc1cccc(C(F)(F)F)c1 (stereo not given),7,0,-3,i,-5,nt,nt,nt,nt
CCSc1nnc(NC(=O)c2csc3c2CCC(C)C3)s1 (stereo not given),-3,-1,4,i,-1,nt,nt,nt,nt
O=C(/C=C/c1ccccc1F)c1cccc([N+](=O)[O-])c1,85*,34*,8,i,70*,4,5,100*,99*
COc1ccc(/C=C2\CN(Cc3ccccc3)C/C(=C\c3ccc(OC)c(O)c3)C2=O)cc1O,67*,45*,-5,i,72*,3,-1,93*,86*
CCCC[n+]1c2ccccc2cc2ccccc21,-9,38*,-8,i,87*,16,-2,102*,100*
CC1(C)CC(=O)C=C(NNC(=O)c2ccc(N)cc2)C1,3,48*,8,i,3,19,3,nt,nt
C=CCn1cccc(/C=C/C(=O)c2ccc(C(C)(C)C)cc2)c1=S,-4,1,-6,i,46*,nt,nt,75*,90*
Oc1cccc(C=NNc2ccccn2)c1,-2,nt,nt,nt,-6,nt,nt,nt,nt
COc1cccc(-c2nnc(SCc3cccnc3)o2)c1,-1,-8,5,i,5,nt,nt,nt,nt
O=C(CSc1ncn[nH]1)c1cccc([N+](=O)[O-])c1,17,43*,8,nt,35*,38*,-2,-4,26*
Cn1cnc([N+](=O)[O-])c1S(=O)(=O)Nc1ccccc1,-3,nt,nt,nt,21,nt,nt,nt,nt
COc1cc(OC)c(C#N)c(S(=O)(=O)Cc2ccccc2)c1,-4,3,0,i,0,nt,nt,nt,nt
O=C1S/C(=C\C=C\c2ccco2)C(=O)N1c1ccc(O)cc1,-3,39*,4,i,49*,-39,11,33*,49*
CCNc1nc(NC(C)(C)C)nc(N(CC)n2cnnc2)n1,-2,-3,2,i,-2,nt,nt,nt,nt
NC(=O)CC(NC(=O)Cc1ccc(Br)cc1)c1ccc(N2CCC(Cc3ccccc3)CC2)c([N+](=O)[O-])c1 (stereo not given),36,nt,-5,i,-1,nt,nt,nt,nt
CC(COc1ccccc1Cc1ccccc1)N1CCCCC1 (stereo not given),nt,nt,-3,i,nt,nt,nt,nt,nt
O=C(NCCCN1CCOCC1)c1sc2cc([N+](=O)[O-])ccc2c1Cl,0,59*,9,i,24*,33*,-3,5,66*
Cc1cccc(NC(=O)c2ccc3ccccc3n2)c1C,0,2,-2,i,4,nt,nt,nt,nt
CCC[n+]1c2ccccc2cc2ccccc21,-20,47*,-15,i,72*,17,3,94*,84*
O=C(/C=C/c1cccnc1)c1ccc([N+](=O)[O-])cc1,-14,32*,6,i,57*,13,-4,89*,94*
COc1ccc(NC(=O)CC2C(=O)N(Cc3ccccc3)C(=S)N2CCN2CCOCC2)cc1 (stereo not given),-5,2,21,i,-3,nt,nt,nt,nt
